According to the supplement of paper PMC10981050:
“And” between values parts separate entries of the source, which are not always exact repeats. Identical values can stand only once. Counter-ions that a name gives are not always drawn.

Test system: K562
Assay: cell viability relative to vehicle control; higher = less cytotoxic
Conditions: 10 µM; SRSF2 genotype: SRSF2 P95H/wt
How it was run: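 After removal of identity-inconsistent compounds, the Selleck bioactive, kinase and epigenetic probe libraries were screened on CRISPR-edited mutant clones and isogenic wild-type clones of four leukaemia lines. Plates were 384-well, each well holding 2000 cells in 50 µL medium and receiving a single 10 µM acoustically dispensed dose. CellTiter-Glo luminescence was read 48 h later, after the supernatant was taken off. Genedata Screener was used to express viability as percent of the on-plate vehicle control.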

SMILES | cell viability
CCCCOc1nc(N)c2c(n1)N(Cc1cccc(CN3CCCC3)c1)CC(=O)N2 | 86.2% and 92.1%
CCOC(=O)[C@H](CCc1ccccc1)N[C@@H](C)C(=O)N1Cc2cc(OC)c(OC)cc2C[C@H]1C(=O)O [Moexipril HCl] | 93.9% and 103%
CS(=O)(=O)c1ccc(C2=C(c3ccccc3)C(=O)OC2)cc1 [Rofecoxib (Vioxx)] | 98.7% and 95.2%
CN(CCOc1ccc(CC2SC(=O)NC2=O)cc1)c1ccccn1 (configuration not stated) [Rosiglitazone HCl] | 100% and 101%
Cc1cc(NC(=O)Nc2ccc(N(C)C)cc2)c2cc(F)cc(F)c2n1 | 89.9% and 95.8%
CCN(CCCc1ccccc1)CCCc1ccccc1 [Alverine Citrate] | 75.1% and 81.5%
COc1ccc(C2CC(=O)c3c(O)cc(OC4OC(COC5OC(C)C(O)C(O)C5O)C(O)C(O)C4O)cc3O2)cc1OC (configuration not stated) [Methyl-Hesperidin] | 96.9% and 106%
CNC(=O)CN1CCC(Oc2cc3c(Nc4cccc(Cl)c4F)ncnc3cc2OC)CC1 | 85.2% and 96%
CC1OC(OC2C(CO)OC(OCC3OC(OC(=O)C45CCC(C)(C)CC4C4=CCC6C7(C)CCC(OC8OCC(O)C(O)C8O)C(C)(CO)C7CCC6(C)C4(C)CC5)C(O)C(O)C3O)C(O)C2O)C(O)C(O)C1O (configuration not stated) [Hederacoside D] | 98.3% and 104%
C=C[C@@H]1C[C@]1(NC(=O)[C@@H]1C[C@@H](Oc2ncc(OC)c3ccc(Cl)cc23)CN1C(=O)[C@@H](NC(=O)OC(C)(C)C)C(C)(C)C)C(=O)NS(=O)(=O)C1CC1 [Asunaprevir] | 88.6% and 75.8%
C=C(Cc1ccccc1Cl)C(=O)OCC | 95.9% and 107%
O=C(O)C1=C(CSc2nnnn2CS(=O)(=O)O)CS[C@@H]2[C@H](NC(=O)[C@H](O)c3ccccc3)C(=O)N12 [Cefonicid sodium] | 103%
